High-throughput results deposited in PubChem by National Center for Advancing Translational Sciences (NCATS).
This is a sample that favours compounds with a hit; in the whole collection about 7.1% have one here.
ELG1 DNA repair: inhibitors of ELG1-dependent DNA repair in HEK293T cells | HEK293T ELG1-luciferase reporter, luminescence, 16 h; DNA damage induced by 5-fluorouridine | Potency, µM (series often up to 46.1 µM), most hits filed as inhibitors | hit rate 2.3% among 330,000 | AID 504467; further: nearly all actives have a fitted effect of over 55% in size
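Cells (2,000 per well) received 5-fluorouridine plus test compound or DMSO and were incubated 16 hr at 37 °C, 5% CO2. Luciferase activity was read by luminescence 30 min after ONE-Glo addition; signal suppression marked inhibition of damage-induced ELG1 function.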
p53 reactivation: mutant p53 re-activation in reporter cells; H1299 p53-A138V BP100-luciferase reporter, luminescence, 24 h; Potency, µM (highest dose often 92.2 µM), most hits filed as activators; hit rate 0.063% among 320,000; further: nearly all actives have a fitted effect of over 45% in size
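H1299 (p53-null), stable ts p53-A138V + BP100-Luc; 1000 cells/well, Opti-MEM/10% FBS; cpd 4 pt, 1:5; 24 h, 37 deg C, 5% CO2; detection reagent 10 min RT; luminescence.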
ELG1 genotox: genotoxicity induction in ELG1-luciferase HEK293T cells; Potency, µM (doses to about 46 µM), usual class: activators; AID 504466; HEK293T ELG1-luciferase reporter, luminescence, 16 h; hit rate 1.3% among 330,000; further: nearly all actives have a fitted effect of over 60% in size
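Screening used a luciferase reporter fused to human ELG1 in HEK293T cells. Luminescence was read on a CCD plate imager after 16 hr exposure and 30 min ONE-Glo incubation.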
SW480 rerep: DNA re-replication induction in SW480 cells. SW480 DNA re-replication, Hoechst DNA content imaging, 48 h. Potency, µM (titrated, usually from 46.1 µM), most hits filed as activators. hit rate 1.8% among 340,000; further: nearly all actives have a fitted effect of over 55% in size
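Compounds, transferred as 23 nL by pin tool, were incubated with cells for 48 hr; DNA content per nucleus was then quantified by Hoechst staining and fluorescence plate imaging.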
MCF10A rereplic: DNA re-replication induction in MCF 10a cells. MCF 10A DNA re-replication, Hoechst nuclear intensity, 48 h. Potency, µM (doses to about 46.1 µM), actives largely listed as activators. hit rate 2.9% among 350,000. AID 624296; further: nearly all actives have a fitted effect of over 50% in size
A-T KAP1 phos: potential ataxia-telangiectasia treatments restoring KAP-1 phosphorylation | F2112 A-T fibroblasts, KAP-1 phosphorylation AlphaLISA; neocarzinostatin DNA damage 30 min before lysis | Potency, µM (series often up to 57.5 µM), most hits filed as activators | hit rate 0.19% among 320,000 | AID 485349; further: nearly all actives have a fitted effect of over 45% in size
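hTERT-immortalized A-T patient fibroblasts (F2112), 500 cells/well in OPTI-MEM, 1% FBS, got compounds for 60 min, then NCS for 30 min at 37C. Lysates were then assayed for phospho-KAP-1 by AlphaLISA (anti-pKAP1 donor, anti-KAP1 acceptor beads), 6 hr at 25C.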
Of the large screens only hits and unclear results are named; the others gave an inactive call. The call rests on the fitted dose curve; in most records, active means well fitted curve in the direction sought with a large enough effect; inconclusive means small, poorly fitted or top-dose-only effect, or another doubt; inactive means no such curve, though single readings can be large; an effect the other way counts as inactive or inconclusive.

COc1cc2c(cc1OC)-c1cc(OCc3ccccc3Cl)nc(=O)n1CC2	ELG1 DNA repair 16µM (no result: A-T KAP1 phos)
COc1ccc(-c2cc3nc(-c4ccccc4)cc(N4CCCC(O)C4)n3n2)cc1 (stereo unspecified)	ELG1 DNA repair 16.4µM, SW480 rerep inconclusive, MCF10A rereplic 20.6µM
c1ccc(Oc2cc(-n3cccn3)ncn2)cc1	ELG1 DNA repair inconclusive, p53 reactivation inconclusive, ELG1 genotox 8.2µM
CCC(=O)Nc1ccc(NC(=O)c2ccc3c(c2)OCO3)cc1	ELG1 DNA repair inconclusive
CCC(C(=O)Nc1ccccc1F)n1nc(C)c2c(C)n(-c3ccccc3)nc2c1=O (stereo unspecified)	SW480 rerep 29.1µM
NS(=O)(=O)c1ccc(CNC(=O)c2ccc(NS(=O)(=O)c3cccs3)cc2)cc1	ELG1 DNA repair inconclusive
O=C1C(=O)N(CCCO)C(c2ccc(Br)cc2)/C1=C(\O)c1ccc(Br)cc1 (stereo unspecified)	none (no result: p53 reactivation)
Cc1cccc(Nc2nc(-c3ccncc3)cs2)c1	ELG1 DNA repair inconclusive, SW480 rerep inconclusive, MCF10A rereplic inconclusive
COCCn1c(=NC(=O)c2cc(-c3cccs3)nc3ccccc23)sc2cc(S(N)(=O)=O)ccc21	ELG1 DNA repair 6.5µM, MCF10A rereplic inconclusive
COc1ccc(C(NC(=O)CC(C)C)c2c(O)ccc3ccccc23)cc1 (stereo unspecified)	MCF10A rereplic inconclusive (no result: p53 reactivation)
c1ccc(-n2nnc(-c3cccnc3)n2)cc1	ELG1 DNA repair inconclusive, p53 reactivation inconclusive, ELG1 genotox inconclusive
COc1ccc(NC(=S)Nc2ccc(Oc3ccccc3)cc2)cc1	ELG1 DNA repair inconclusive
Cc1ccc(-c2cc3nc(-c4ccccc4)cc(N4CCC5(CC4)OCCO5)n3n2)cc1	SW480 rerep 18µM, MCF10A rereplic inconclusive
CC(C)[C@H](NS(=O)(=O)c1ccccc1F)C(=O)NC1CCCCC1	ELG1 DNA repair 5.2µM
CC(C)(C)c1ccc(/C=N/OCC(=O)NCc2ccc(F)cc2)cc1	ELG1 DNA repair inconclusive, SW480 rerep 21µM, MCF10A rereplic inconclusive
O=C(CCCNC(=O)c1ccc(Cl)cc1)Nc1ccccc1C(F)(F)F	none
C=CC(=O)Nc1sc2c(c1C(N)=O)CCCC2	ELG1 DNA repair inconclusive, SW480 rerep inconclusive, MCF10A rereplic 21µM
CCc1ccc2nc(NC(=O)CN3C(=O)NC4(CCCC4)C3=O)sc2c1	ELG1 DNA repair inconclusive, p53 reactivation inconclusive
ClC(=C\c1ccccc1)/C=N/N1CCN(c2ccccn2)CC1	ELG1 DNA repair inconclusive, p53 reactivation inconclusive, ELG1 genotox 9.2µM
CC(C)CCCC(C)CCCC(C)CCCCC(C)CCCC(C)CCCC(C)C (stereo unspecified)	none (no result: ELG1 DNA repair, p53 reactivation, ELG1 genotox, A-T KAP1 phos)
CC(=O)Nc1cc2c3c(cccc3c1)-c1ccccc1-2	SW480 rerep 16µM, MCF10A rereplic 2.3µM (no result: ELG1 DNA repair, p53 reactivation, ELG1 genotox, A-T KAP1 phos)
CCn1c(-c2ccc(F)cc2)cnc1SCC(=O)N1CCCCC1C (stereo unspecified)	ELG1 DNA repair inconclusive, p53 reactivation inconclusive, ELG1 genotox 6.51µM (no result: SW480 rerep, MCF10A rereplic)
Cc1ccc(C(=O)Nc2nc(-c3cc(Cl)sc3Cl)cs2)cc1	ELG1 DNA repair 9.2µM, MCF10A rereplic 26µM
CCCNC(=O)c1nnsc1S(=O)c1ccc(Cl)cc1 (stereo unspecified)	SW480 rerep 23.1µM, MCF10A rereplic 3.26µM
S=C(Nc1ccc(Cl)cc1)Nc1ccc2c(c1)OCCO2	ELG1 DNA repair inconclusive, p53 reactivation inconclusive, SW480 rerep 5.17µM
Cc1nn(Cc2ccc(C(=O)Nc3ccccc3F)cc2)c(C)c1Cl	ELG1 DNA repair inconclusive, MCF10A rereplic 23µM
O=C(Nc1ccc2sccc2c1)c1cccc(N2C(=O)CCC2=O)c1	ELG1 DNA repair inconclusive, ELG1 genotox 18.3µM
CC(C)Nc1cccnc1N1CCN(C(=O)c2cc3cc(NS(C)(=O)=O)ccc3[nH]2)CC1	none (no result: ELG1 DNA repair, p53 reactivation, ELG1 genotox, A-T KAP1 phos)
COc1ccc(-c2cc(C(=O)O)c3ccccc3n2)c(OC)c1	none
O=C(O)CCN=CC1=C(O)CC(c2ccccc2)CC1=O (stereo unspecified)	none
COc1ccc(N(CC(=O)NCCC2=CCCCC2)S(=O)(=O)c2ccc(C)cc2)cc1OC	ELG1 DNA repair 15µM, MCF10A rereplic inconclusive
CCN(C(=O)CSc1nnc(-c2cccc(Cl)c2)n1N)c1c(N)n(Cc2ccccc2)c(=O)[nH]c1=O	none (no result: ELG1 DNA repair, p53 reactivation, ELG1 genotox, A-T KAP1 phos)
CCOC(N)=O	none (no result: ELG1 DNA repair, p53 reactivation, ELG1 genotox, A-T KAP1 phos)
CC(C)(C)OC(=O)NCc1ccc(CNC(=O)c2nc[nH]c2C(=O)N2CCN(c3ccccc3)CC2)cc1	ELG1 DNA repair inconclusive, SW480 rerep inconclusive, MCF10A rereplic inconclusive
Fc1cccc(-c2cc3nc4c(c(N5CCC6(CC5)OCCO6)n3n2)CCCC4)c1	ELG1 DNA repair inconclusive, p53 reactivation inconclusive, ELG1 genotox inconclusive
COc1cc(O)c2c(=O)c(-c3ccc(O[C@@H]4O[C@H](CO)[C@@H](O)[C@H](O)[C@H]4O)cc3)coc2c1	ELG1 DNA repair inconclusive, ELG1 genotox inconclusive
O=C(C#Cc1cccc([N+](=O)[O-])c1)c1ccccc1	ELG1 DNA repair inconclusive (no result: SW480 rerep, MCF10A rereplic)
C[C@H](CO)N1C[C@H](C)[C@@H](CN(C)S(=O)(=O)c2cccs2)Oc2ccc(NS(=O)(=O)c3ccccc3)cc2CC1=O	ELG1 DNA repair inconclusive, MCF10A rereplic inconclusive
CC12CCC(=O)C=C1CCC1C2CCC2(C)C(c3csc(N)n3)CCC12 (stereo unspecified)	SW480 rerep inconclusive, MCF10A rereplic 16.4µM (no result: ELG1 DNA repair, p53 reactivation, ELG1 genotox, A-T KAP1 phos)
CC(C)C1N=C(c2ccc3c(c2)OCO3)CC(c2ccccc2O)N1 (stereo unspecified)	ELG1 DNA repair inconclusive, p53 reactivation inconclusive, SW480 rerep inconclusive, MCF10A rereplic 20.6µM
Cc1cccn2c(=O)c3cc(C(N)=S)c(=N)n(CCCN4CCOCC4)c3nc12	SW480 rerep 8.2µM, MCF10A rereplic inconclusive
CN(Cc1cc(Br)cc(Br)c1N)C1CCCCC1	SW480 rerep inconclusive, MCF10A rereplic 26.6µM (no result: ELG1 DNA repair, p53 reactivation, ELG1 genotox, A-T KAP1 phos)
O=C(Nc1ccccc1)C1=C(c2ccccc2)S(=O)(=O)CCS1(=O)=O	ELG1 DNA repair inconclusive, SW480 rerep 1.3µM, MCF10A rereplic inconclusive
COc1cc2oc3ccc(C#Cc4ccccn4)cc3c(=O)c2cc1OC	SW480 rerep inconclusive, MCF10A rereplic 21µM (no result: ELG1 DNA repair, p53 reactivation, ELG1 genotox, A-T KAP1 phos)
C=CCn1c(=NC(=O)c2cc(-c3cccs3)nc3ccccc23)sc2cc(S(N)(=O)=O)ccc21	ELG1 DNA repair 18µM, SW480 rerep 21µM, MCF10A rereplic inconclusive
Cc1ccc(C(=O)c2no[n+]([O-])c2C(=O)c2ccc(C)cc2)cc1	ELG1 DNA repair inconclusive, SW480 rerep 5.2µM, MCF10A rereplic 7.3µM
O=C(C[C@H]1C[C@H](C(=O)N2CCCCC2)[C@@]2(CCc3ccccc3)c3[nH]c4ccc(Cl)cc4c3CCN2C1=O)NCCC1=CCCCC1	none
